HT1080 IDH1KD tx – qHTS for induction of synthetic lethality in tumor cells producing 2HG: qHTS for the HT-1080-IDH1KD cell line | actives 2% (n = 360,000) | Potency, µM (top dose mostly 46.1 µM), hits mostly cytotoxic | HT-1080 IDH1 knockdown viability, ATP luminescence, 48 h
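Viability of IDH1-knockdown HT-1080 fibrosarcoma cells was assessed by CellTiter-Glo after 48 h at 37 °C with titrated compound; concentration-effect curves were classified by fit quality and response size.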
KB-3-1 cytotox – qHTS assay for MDR1-selective chemotherapeutics: Primary screen using the parental adenocarcinoma cell KB-3-1; KB-3-1 viability, CellTiter-Glo ATP luminescence, 72 h; Potency, µM (series often up to 46.1 µM), actives largely listed as cytotoxic; actives 1.4% (n = 400,000); AID 1347075, 2019; note: nearly all actives have a fitted effect of over 60% in size
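KB-3-1 parental drug-naive adenocarcinoma cells in DMEM/10% FBS, incubated 72 h at 37 C with pin-transferred compounds across a concentration series. Viability by CellTiter-Glo luminescence; concentration-response curves fitted after normalization.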
KB-V1 MDR tox – qHTS assay for MDR1-selective chemotherapeutics: Primary screen using the drug-selected MDR subline cells KB-V1. actives 3.4% (n = 400,000). AID 1347076, 2019. KB-V1 MDR cells viability, CellTiter-Glo, 72 h. Potency, µM (highest dose often 46.1 µM), actives largely listed as cytotoxic; note: nearly all actives have a fitted effect of over 60% in size
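Cells of the MDR subline KB-V1 are plated, dosed with compound at multiple concentrations, and incubated 72 h at 37 degrees C; CellTiter-Glo is then added and luminescence read after 10 min.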
IL-1B inflam inh – qHTS for Inhibitors of Inflammasome Signaling: IL-1-beta AlphaLISA Primary Screen | THP-1 LPS/ATP IL-1B secretion, AlphaLISA, 16 h; active compounds read low | actives 4.7% (n = 360,000) | activity change, % at 57.5 µM; in the data active = activity change below about -50%; inconclusive = mostly about -30% to -49%
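Secreted IL-1B measured by AlphaLISA bead assay after 16 h compound exposure of THP-1 cells; compounds (final up to 57.5 uM) added 1 h before LPS (250 ng/mL) and ATP (1.25 mM) stimulation; lower signal means less secretion.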
HT1080-NT tox – qHTS for induction of synthetic lethality in tumor cells producing 2HG: qHTS for the HT-1080-NT fibrosarcoma cell line; HT-1080-NT fibrosarcoma viability, CellTiter-Glo ATP luminescence, 48 h; Potency, µM (titrated, usually from 46.1 µM), usual class: cytotoxic; actives 1.6% (n = 360,000); AID 686970, 2013;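 note: NT is the 2HG producing partner of a matched IDH1 knockdown line; nearly all actives have a fitted effect of over 55% in size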
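HT-1080-NT fibrosarcoma cells (2HG-overproducing), 750 cells/well in RPMI with 5% FBS, dosed after 2 h and incubated 48 h at 37C. CellTiter-Glo luminescence normalized to DMSO and no-cell wells; concentration-response curves fitted and classed.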
Numbers stand for hits; . = inactive; ? = inconclusive; / = no result shown; ! = a repeat was not active; [ ] = dose if it differs, or a comment. An excerpt weighted towards active compounds, which were near 8.8% of everything screened. Unless noted, calls come from the whole dose curve; as a rule, active = well fitted curve in the direction sought with a large enough effect; inconclusive = small, poorly fitted or top-dose-only effect, or another doubt; inactive = no such curve, though single readings can be large; an effect the other way counts as inactive or inconclusive.

SMILES | HT1080 IDH1KD tx | KB-3-1 cytotox | KB-V1 MDR tox | IL-1B inflam inh | HT1080-NT tox
Cc1ccc(C(=O)Nc2ccc3c(c2)N(C)C(=O)c2ccccc2S3)cc1 | / | 16µM | ? | / | /
CC1Cc2cc(/C(O)=C3/C(=O)C(=O)N(CCCn4ccnc4)C3c3ccc(Br)cc3)ccc2O1 (configuration not stated) | . | . | . | . | .
Cc1c(Br)c([N+](=O)[O-])nn1CC(=O)Nc1ccc(Cc2ccncc2)cc1 | . | . | . | . | .
CCCCn1cc2c(c1-c1ccc(Cl)cc1)c(=O)n(C)c(=O)n2C | / | . | . | / | /
COc1ccc(-c2noc(-c3ccccc3C(=O)NCc3ccco3)n2)cc1OC | . | . | 3.7µM | ? | .
CCN(CC)CCNC(=O)C(=O)Nc1c2c(nn1-c1ccc(F)cc1)CSC2 | / | . | . | / | /
Cc1oc2c(c1C(=O)Nc1cccc(Br)c1)C1=NCCN1C=N2 | / | . | . | / | /
CC1CCCCN1C(=O)COC(=O)/C=C/c1ccc2ccccc2n1 (configuration not stated) | . | . | . | -54 | .
Cc1ccc(N=C2NC(=O)/C(=C\c3ccsc3)S2)c(C)c1 | . | . | 18µM | . | .
COc1ccc(-c2cc(=O)n(-c3nc4ccccc4[nH]3)[nH]2)cc1 | ? | 21µM | . | . | 22µM
COc1ccc(CCNC(=O)C2CCC(=O)N2Cc2ccccc2Cl)cc1OC (configuration not stated) | . | . | . | . | .
CN(C(=O)CCc1nc(-c2ccccc2F)no1)c1ccc(Cl)cc1 | / | . | . | / | /
Cc1ccc(S(=O)(=O)NCCN=Cc2ccc(N(C)C)cc2)cc1 | . | / | / | . | .
CC(=O)c1c(C)[nH]c(C(=O)OCCOc2ccccc2)c1C | ? | ? | 6.5µM | . | .
Cc1cc(C)c(C(=O)N2CCCC(N3CCN(c4ccc(F)cc4)CC3)C2)o1 (configuration not stated) | . | . | ? | . | .
CCOc1cc(CNCc2cccnc2)cc(Br)c1OCC(N)=O | . | ? | . | . | .
Cc1cccc(NS(=O)(=O)c2ccc(C(=O)NCC(c3ccco3)N(C)C)cc2)c1C (configuration not stated) | . | . | ? | . | .
CC(NC(=O)c1cccs1)C(c1cccs1)N1CCN(c2ccccc2)CC1 (configuration not stated) | . | . | . | . | .
CC(C)(C)c1nc(N2CCN(C(=O)c3ccco3)CC2)c2nnn(Cc3ccccc3)c2n1 | ? | ? | ? | -52 | ?
COc1nc(C)cc(C)c1S(=O)(=O)c1ccccc1C | . | . | . | . | .
CC1CCCC12NC(=O)NC2=O (configuration not stated) | . | . | . | . | .
CC1=CC2=NC(=O)/C(=C\c3ccc(-c4cccc(Cl)c4)o3)C(=N)N2O1 | 8.2µM | 4.1µM | ? | . | 10µM
O=[N+]([O-])c1ccc(N2CCCC2)cc1NC(c1ccccc1)c1ccccc1 | . | . | . | . | .
OC(Cc1cccc(Br)c1)c1ncc(-c2cccc(C(F)(F)F)c2)[nH]1 (configuration not stated) | ? | ? | ? | . | ?
COc1cccc(CNc2nc(NCC3CC3)nc3ccsc23)c1 | / | . | ? | -72 | /
SMILES | HT1080 IDH1KD tx | KB-3-1 cytotox | KB-V1 MDR tox | IL-1B inflam inh | HT1080-NT tox
CCCNC(=O)C1(C)CCN(Cc2ccc(OC)c3ccccc23)C1 (configuration not stated) | . | . | . | . | .
OC(c1cccnc1)c1nc(-c2cccc(F)c2)cs1 (configuration not stated) | . | . | . | . | .
Cc1ccc(NNC(=O)C(=O)N2CCCCC2)cc1 | 4.1µM | . | . | . | ?
CC(C)(C)N(Cc1ccc2c(c1)OCO2)C(=O)/C=C\S(=O)c1ccccc1 (configuration not stated) | 13µM | ? | . | -61 | .
COc1cc2nc(NCCc3cccc(C)c3)n3nc(-c4ccccc4)nc3c2cc1OC | / | . | . | / | /
O=C(Nc1cccc(Oc2ccccc2)c1)C1Cc2c(-c3ccccc3)ccnc2O1 (configuration not stated) | . | . | ? | ? | .
COc1ccc(C=CC(=O)c2c(OC)cc(OC)c(OC)c2O)cc1 | ? | . | ? | -62.7 | .
Cc1ccc([N+](=O)[O-])cc1S(=O)(=O)N1CCn2cccc2C1c1ccccc1F (configuration not stated) | / | . | . | / | /
N#CC1=C(N)Oc2cc(N)ccc2C1c1ccc(Cl)cc1 (configuration not stated) | ? | . | . | -74.7 | ?
C/C(=N/NC(=O)CNC(=O)COc1ccccc1)c1ccc(Cl)cc1 | . | . | . | . | .
COc1ccc(C(C)=O)cc1CSc1nnc(Nc2ccccc2)s1 | ? | ? | 8.2µM | . | ?
Cc1cc(S(=O)(=O)NC2CCCCC2)ccc1OCC(=O)NCc1ccccn1 | . | . | 18µM | . | .
O=C(Nc1ccc(Cl)cc1)c1cccs1 | . | . | . | . | .
CC(=O)Nc1nc(C)c(-c2csc(Nc3cccc([N+](=O)[O-])c3)n2)s1 | ? | . | ? | -51 | ?
CCOC(=O)CSc1nc(N)c(C#N)c(-c2ccc(OCC)cc2)c1C#N | . | . | . | . | .
O=C(Oc1c(CN2CCOCC2)cc(Cl)c2cccnc12)c1ccc(F)cc1 | ? | 5.8µM | 3.26µM | . | ?
c1ccc(NCc2nc3ccccc3n2CCOc2ccccc2)cc1 | . | . | ? | . | .
CC(=O)Nc1ccc(Oc2cnc3ccccc3n2)cc1 | 2.59µM | . | . | . | 2.31µM
O=C(N/N=C/c1cccc2ccccc12)c1cc2ccccc2o1 | ? | ? | ? | . | .
O=C(NCCN1CCCCC1)c1ccc(Cn2c(SCc3cccc(F)c3)nc3cccnc32)cc1 | / | . | ? | / | /
Cc1ccc(C(=O)COc2nc(C)cc(C)c2C#N)cc1 | . | . | 10µM | . | .
O=C(N/N=C/c1c(O)n(Cc2ccccc2)c(=O)c2ccccc12)c1cccnc1 | 15µM | 18µM | ? | . | 13µM
Cc1c(C)n(CCCN(C)C)c2ncnc(Nc3ccccc3)c12 | . | . | . | . | .
CCCCC/C=C/C1=CC(=O)C[C@H](c2ccc3c(c2)OCO3)C1 | . | . | . | . | .
Oc1ccc(Nc2nc(NCC3CCCO3)c3ccccc3n2)cc1 (configuration not stated) | ? | . | . | -96.0 | 20.6µM
Cc1cccn2c(=O)c3cc(C(=O)NC4CCS(=O)(=O)C4)n(Cc4ccccc4)c3nc12 (configuration not stated) | ? | . | . | . | ?
COc1ccc(-c2cc3nc(C)n(N)c(=O)c3s2)cc1 | 5.8µM | ? | 4.6µM | . | 4.1µM
